The results in this text go back to PubChem BioAssay.

A short description of experiment [1]: resazurin metabolic signal in HepG2 cells – cell-based, resazurin fluorescence, 24 h, PK04 Diversity Set, profiling panel (AID 1172). Note: test concentration not given here. To be noted: HepG2 viability, higher = more signal.
The nature of experiment [2]: budding yeast growth changes without added modifier – OD600, strain BY4716, 24 h, basal condition, primary screen (AID 1173). The note with it: S. cerevisiae BY4716 growth, OD600, 24 h; higher = more signal, called active from +8 up or from −8 down.
Experiment [3] can be described thus: viability profiling in MM1S myeloma cells – cell-based, resazurin fluorescence, basal, 24 h, PK04 Diversity Set, profiling panel (AID 1174).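 Note: MM1S multiple myeloma cell line; test concentration not given here.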 To be noted: higher = more signal, called active from +8 up or from −8 down. In general terms: The colour change of resazurin is a common sign of viable cells or microbes.
Experiment [4] concerns the target Dihydroorotate dehydrogenase (quinone), mitochondrial (Plasmodium falciparum (isolate 3D7)) (UniProt Q08210). The experiment can be described thus: inhibition of P. falciparum DHODH – biochemical, C-terminal His tag, absorbance 600 nm, primary screen (AID 1175).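 Note: recombinant parasite enzyme with a five histidine tag at its C terminus; test concentration not given here.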 To be noted: PfDHODH enzyme, DCIP absorbance 600 nm; higher = more signal, called active from +8 up or from −8 down.

A short description of experiment [5]: inhibition of PAO1 biofilm formation – strain PAO1, LB-PBS medium, absorbance 600 nm, primary screen (AID 1176). Note: test concentration not given here. To be noted: P. aeruginosa PAO1 growth/biofilm, A600, 12 h; higher = more signal.
Experiment [6] is described as follows: growth modulation of vineyard yeast isolate – strain RM11-1a, OD600, basal, 24 h, primary screen (AID 1177).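 Note: cultures grown under basal conditions with no added stressor; test concentration not given here.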 The note with it: S. cerevisiae RM11-1a growth, OD600, 24 h; higher = more signal, called active from +8 up or from −8 down.
Experiment [7] can be described thus: growth of efflux-deficient E. coli DRC39 – strain DRC39, OD650, 24 h, E. coli filamentation inducers, primary screen (AID 1178).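 Note: growth measured as culture turbidity by optical density at 650 nm; test concentration not given here.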 The note with it: E. coli DRC39 acrAB, higher = more signal, called active from +8 up or from −8 down.
The nature of experiment [8]: growth of efflux-deficient E. coli DRC39 – strain DRC39, OD650, 48 h, E. coli filamentation inducers, primary screen (AID 1179).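 Note: screen aims at cell division blockers that make cells filament.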 The note with it: E. coli DRC39 delta-acrAB growth, higher = more signal, called active from +8 up or from −8 down.
The nature of experiment [9]: viability profiling in RPMI8226 myeloma cells – cell-based, resazurin fluorescence, basal, 24 h, PK04 Diversity Set, profiling panel (AID 1180).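 Note: RPMI8826 multiple myeloma cell line at 5000 cells per well; test concentration not given here.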 The note with it: higher = more signal.
Experiment [10] addresses E3 ubiquitin-protein ligase XIAP (Homo sapiens) (UniProt P98170). Put plainly: small molecules binding XIAP protein – biophysical, small-molecule microarray, fluorescence 635 nm, primary screen (AID 1181).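 Note: score merges 667 nm emission and signal to noise over triplicate slides.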 The note with it: higher = more signal.

Active and inactive are the calls of the source. Unless noted, the rule behind the calls is not given here.

E3 ubiquitin-protein ligase XIAP (Homo sapiens), sequence (P98170 whole entry, looked up): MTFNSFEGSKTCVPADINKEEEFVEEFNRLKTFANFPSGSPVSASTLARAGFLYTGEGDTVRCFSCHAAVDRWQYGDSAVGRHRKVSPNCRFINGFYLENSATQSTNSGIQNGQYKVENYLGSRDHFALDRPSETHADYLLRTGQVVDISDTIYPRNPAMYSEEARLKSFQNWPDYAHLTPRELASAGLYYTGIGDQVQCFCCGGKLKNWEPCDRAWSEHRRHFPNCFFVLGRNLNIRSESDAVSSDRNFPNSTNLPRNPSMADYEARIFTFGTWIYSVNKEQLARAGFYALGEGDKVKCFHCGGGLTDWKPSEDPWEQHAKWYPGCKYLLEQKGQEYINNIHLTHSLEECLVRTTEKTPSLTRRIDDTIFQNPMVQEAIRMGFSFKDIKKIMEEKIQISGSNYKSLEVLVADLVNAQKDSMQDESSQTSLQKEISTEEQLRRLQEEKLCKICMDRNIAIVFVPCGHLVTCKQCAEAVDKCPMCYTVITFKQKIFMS
Dihydroorotate dehydrogenase (quinone), mitochondrial (Plasmodium falciparum (isolate 3D7)), sequence (Q08210 whole entry, looked up): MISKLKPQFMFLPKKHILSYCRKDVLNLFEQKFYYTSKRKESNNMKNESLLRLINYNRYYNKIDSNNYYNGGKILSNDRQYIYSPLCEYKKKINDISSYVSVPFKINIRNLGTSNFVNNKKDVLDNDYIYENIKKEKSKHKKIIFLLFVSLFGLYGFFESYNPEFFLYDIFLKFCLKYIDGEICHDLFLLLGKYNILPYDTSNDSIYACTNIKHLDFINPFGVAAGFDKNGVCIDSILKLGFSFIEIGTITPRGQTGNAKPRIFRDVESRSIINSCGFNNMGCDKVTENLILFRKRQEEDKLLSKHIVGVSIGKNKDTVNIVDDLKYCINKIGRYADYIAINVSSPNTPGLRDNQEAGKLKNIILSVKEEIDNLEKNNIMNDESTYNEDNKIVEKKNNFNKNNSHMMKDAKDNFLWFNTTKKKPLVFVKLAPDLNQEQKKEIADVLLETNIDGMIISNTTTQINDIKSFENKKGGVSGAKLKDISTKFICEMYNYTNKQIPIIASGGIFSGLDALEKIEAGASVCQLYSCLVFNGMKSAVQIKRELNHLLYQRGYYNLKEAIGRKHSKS

On to `C=C(CCCC)C(=O)CC[C@H](OC(C)=O)c1ccccc1OCCO`, for which the z-score was -1.32 in experiment [1]; -2.49 (inactive) in experiment [2]; -2.2 (inactive) in [3]; -1.24 (inactive) in [5]; 0.0549 (inactive) in experiment [6]; -1.17 (inactive) in experiment [7]. Also, the z-score was -1.1 (inactive) in [8] and -2.13 in [9]. Also, the composite z-score was -0.573 (inactive) in experiment [4] and -0.0696 in experiment [10].

Consider `C=CCNC(=O)[C@@H]1[C@H]2C(=O)O[C@H](c3ccccc3)[C@H](c3ccccc3)N2[C@H](c2ccccc2OCCO)[C@@]12C(=O)N(C(=O)OCCOC)c1ccc(C#CCCO)cc12`, for which the z-score in [1] is -0.301; in experiment [2], 0.858 (inactive); in experiment [3], -1.02 (inactive); in [5], 1.32 (inactive); in experiment [6] it was 2.15 (inactive); in experiment [7], 0.251 (inactive). For the same compound, the z-score in experiment [8] is 0.569 (inactive); in [9] it was -1.56. The composite z-score in experiment [4] was -0.202 (inactive); in experiment [10], -0.0347.

As to `COc1cccc(OC)c1C(=O)O[C@H]1[C@@H]2OC(=O)[C@H](Cc3cccc(Br)c3)C/C=C/C[C@@H](Cc3cccc(Br)c3)C(=O)O[C@H]2[C@@H](OC)O[C@@H]1CO`, the z-score in [1] was -0.946; in experiment [2] it was -0.696 (inactive); in experiment [3], -1.11 (inactive); in [5], 0.277 (inactive); in [6], 0.788 (inactive); in experiment [7], -0.0368 (inactive). Further, the figures for the z-score in experiment [8] and in experiment [9] were 0.165 (inactive) and -1.38, respectively. Moreover, the figures for the composite z-score in [4] and in experiment [10] were -0.491 (inactive) and 0.182, respectively.

In the case of `O=C1C2C=CC(C(O)C(c3ccccc3)c3ccccc3)N(Nc3ccccc3)C2C(=O)N1c1ccccc1` (stereo not given), the z-score in experiment [1] is 0.9; in experiment [2], -0.659 (inactive); in experiment [3] it was -1.05 (inactive); in experiment [5] it was 1.26 (inactive); in [6], 0.347 (inactive); in [7] it was -0.615 (inactive). In addition, the z-score in [8] was -0.0085 (inactive); in experiment [9] it was -0.403. Moreover, the values for the composite z-score in experiment [4] and in experiment [10] were 1.09 (inactive) and 0.34, respectively.

As for `COCCOC(=O)N1C(=O)[C@@]2(c3cc(C#CC4(O)CCCCCC4)ccc31)[C@H](c1ccc(OCCO)cc1)N1[C@H](c3ccccc3)[C@H](c3ccccc3)OC(=O)[C@H]1[C@@H]2C(=O)N1CCCCCCC1`, the z-score in experiment [1] was -0.768; in [2], 0.973 (inactive); in experiment [3], -0.418 (inactive); in experiment [5] it was 1.16 (inactive); in [6], 2.11 (inactive); in [7], -2.2 (inactive). Further, the z-score in experiment [8] is -1.8 (inactive); in experiment [9], 0.0982. For the same compound, the figures for the composite z-score in experiment [4] and in [10] were 0.0448 (inactive) and -0.151, respectively.

For the compound `C=CC[C@@]12N=C(c3ccc(OCCCO)cc3)O[C@@H]1c1ccccc1N(Cc1ccccc1)C2=O`, the z-score in experiment [1] was 0.157; in experiment [2], -0.848 (inactive); in experiment [3], -2.58 (inactive); in [5], 0.469 (inactive); in [6], 0.632 (inactive); in experiment [7], 1.48 (inactive). Besides, the z-score is 0.666 (inactive) in experiment [8] and -2.37 in experiment [9]. The values for the composite z-score in [4] and in [10] were -0.162 (inactive) and 0.322, respectively.

As for `O=C1OCCC=C[C@H]2OC34C=CCN(c5ccc(Cl)cc5)C(=O)[C@H]3N(CCO)C(=O)[C@@H]4C12` (stereo not given in full), the z-score in experiment [1] is 0.545; in experiment [2], 0.204 (inactive); in experiment [3] it was 0.221 (inactive); in experiment [5], -0.317 (inactive); in [6], 0.132 (inactive); in experiment [7] it was -0.947 (inactive). In addition, the z-score is -1.04 (inactive) in [8] and -0.202 in experiment [9]. Besides, the composite z-score in experiment [4] was -1.45 (inactive); in experiment [10], -0.31.

Regarding `COc1ccccc1CN1C(=O)c2ccccc2[C@@H](C(=O)NCCCN(C)C)[C@@H]1c1ccc(CO)cc1`, the z-score in [1] is 0.619; in experiment [2], -1.37 (inactive); in experiment [3], 1.22 (inactive); in experiment [5], 0.292 (inactive); in experiment [6], -0.942 (inactive); in [7], 0.65 (inactive). Further, the z-score in experiment [8] is 1.37 (inactive); in [9], 1.09. Besides, the figures for the composite z-score in experiment [4] and in [10] were 0.0824 (inactive) and -0.0426, respectively.

Take `C=CCC(OC(C)=O)[C@@H]1[C@@H](N(Cc2ccc(-c3ccccc3)cc2)C(=O)c2ccc(-c3ccccc3)cc2)c2cc(OCCCO)ccc2N1C(=O)c1ccc2ccccc2n1` (stereo not given in full): the z-score is 1.16 in experiment [1]; -0.599 (inactive) in experiment [2]; 1.3 (inactive) in [3]; 0.149 (inactive) in experiment [5]; -0.354 (inactive) in experiment [6]; 0.348 (inactive) in experiment [7]. Besides, the z-score in experiment [8] is 0.308 (inactive); in experiment [9] it was 1.13. The figures for the composite z-score in experiment [4] and in [10] were -0.149 (inactive) and -0.0103, respectively.

As for `COc1ccc([Si](C)(C)[C@H]2[C@H](CCn3cc([C@H](O)c4ccccc4)nn3)O[C@@]3(C(=O)N(c4ccccc4)c4ccccc43)[C@@H]2C)cc1`, the z-score in experiment [1] is 0.378; in experiment [2], 0.885 (inactive); in experiment [3] it was -1.82 (inactive); in experiment [5], 0.131 (inactive); in experiment [6], 2.12 (inactive); in experiment [7], 0.346 (inactive). The z-score was 0.0139 (inactive) in experiment [8] and -1.34 in experiment [9]. The composite z-score in experiment [4] is 0.413 (inactive); in [10], -0.316.

With `C=CC[C@]1(C(=O)N(C)C)COC(c2ccc(OCCCO)cc2)=N1`, the z-score was 0.0446 in experiment [1]; -2.54 (inactive) in [2]; 0.41 (inactive) in experiment [3]; 1.21 (inactive) in [5]; 0.919 (inactive) in experiment [6]; 0.386 (inactive) in experiment [7]. The z-score was -2.8 (inactive) in experiment [8] and 0.764 in experiment [9]. Also, the results for the composite z-score in [4] and in experiment [10] were -0.261 (inactive) and 0.202, respectively.

With `CCCCC=C[C@@H](NC(=O)c1ccc(C(F)(F)F)cc1)c1ccccc1`, the z-score in experiment [1] is 1.64; in experiment [2] it was -0.118 (inactive); in experiment [3] it was 0.423 (inactive); in experiment [5], -0.222 (inactive); in [6] it was 0.562 (inactive); in experiment [7] it was -0.244 (inactive). For the same compound, the z-score was 0.291 (inactive) in [8] and 1.1 in [9]. In addition, the composite z-score in experiment [4] is -0.101 (inactive); in [10], 0.0699.

For `COc1ccc([Si](C)(C)[C@H]2[C@H](CCn3cc([C@H](O)c4ccccc4)nn3)O[C@@]3(C(=O)N(C)c4c(Br)cc(C)cc43)[C@@H]2C)cc1`, the z-score was -2.69 in [1]; -0.691 (inactive) in experiment [2]; -3.29 (inactive) in experiment [3]; 1.03 (inactive) in [5]; 1.01 (inactive) in [6]; 0.566 (inactive) in experiment [7]. Besides, the z-score is 0.132 (inactive) in [8] and -5.5 in experiment [9]. The composite z-score in experiment [4] was 1.19 (inactive); in experiment [10] it was 0.0512.
